Sampled rows, rich in hits. Any-hit rate of the full collection: about 32%.
PostGolgi ctrl – growth inhibition of yeast control strain, primary screen, counter-screen for post-Golgi transport modulator project | efflux-deficient yeast background strain, growth absorbance A615, 16 h | inhibition, % at 10 µM | 5% of 98,000 active | AID 738, 2007
CYP2C19 activ – human CYP2C19 activators, primary screen, biochemical, luminescence | Cytochrome P450 2C19 (Homo sapiens), P33261 | recombinant CYP2C19, luciferin-H EGE luminescence; active compounds read high; 0 = fully inhibited enzyme, 1 = untreated enzyme | activation factor at 5 µM | 96,000 tested, under 10 active;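 active = activation factor of at least 2 at 5 µM in the primary screen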;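 also: 0 = wells with 2.5 mM tranylcypromine and 1 = vehicle-only wells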
CYP2C19 inh – blockers of cytochrome P450 2C19 activity – biochemical, luminescence, ADME assay, primary screen. inhibition, % at 5 µM. CYP2C19 Supersomes, luciferin-H EGE luminescence, 30 min. P33261. 21% of 96,000 active;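 active = CYP2C19 inhibition above a set limit at 5 µM in the primary screen, cut at about 50% in these data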;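 also: plate controls were negative control wells for no effect and 2.5 mM tranylcypromine positive control for full effect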
CYP2C9 inhib – blockers of cytochrome P450 2C9 activity – biochemical, luminescence, ADME assay, primary screen. P11712. 20% of 96,000 active. inhibition, % at 5 µM. CYP2C9 Supersomes, luciferin-H conversion. AID 777, 2007;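 active = blocking of liver enzyme CYP2C9 beyond about 50% at 5 µM, limit read from the data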
Target sequence (P11712 whole entry, looked up): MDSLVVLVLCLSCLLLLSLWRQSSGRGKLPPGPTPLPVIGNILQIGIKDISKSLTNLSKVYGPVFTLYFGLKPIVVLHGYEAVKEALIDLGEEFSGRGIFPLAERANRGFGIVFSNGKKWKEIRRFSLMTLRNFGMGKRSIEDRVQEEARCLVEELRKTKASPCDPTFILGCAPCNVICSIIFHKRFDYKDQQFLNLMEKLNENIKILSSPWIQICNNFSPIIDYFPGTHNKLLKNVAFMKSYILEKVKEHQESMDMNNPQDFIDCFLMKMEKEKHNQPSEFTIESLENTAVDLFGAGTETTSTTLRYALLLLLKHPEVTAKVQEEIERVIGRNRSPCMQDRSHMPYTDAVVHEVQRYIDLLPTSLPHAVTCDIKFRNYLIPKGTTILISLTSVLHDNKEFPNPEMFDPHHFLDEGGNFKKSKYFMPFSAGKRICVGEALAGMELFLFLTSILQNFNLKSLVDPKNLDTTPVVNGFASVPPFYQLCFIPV
PostGolgi yeast – phenotypic screen on post-Golgi transport, primary screen; post-Golgi transport phenotypic cell assay; inhibition, % at 10 µM; 0.9% of 98,000 active;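 also: yeast cells grown in 1536-well plates; yeast grown about 18 h at 30C before absorbance read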
CYP2C9 activ – human CYP2C9 activators, primary screen, biochemical, luminescence. Cytochrome P450 2C9 (Homo sapiens), P11712. activation factor at 5 µM. recombinant CYP2C9, luciferin-H conversion; active compounds read high; factor 1 = untreated enzyme, 0 = blocked. 1.4% of 96,000 active;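 active = activation factor of 2 or more for CYP2C9 at a 5 µM dose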;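 also: 0 = sulfaphenazole-blocked wells and 1 = vehicle-only wells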
Active calls of the source: *; . = no result shown. Rule as the data show it, unless noted: active = inhibition above about 30%; inactive = the rest.

SMILES | PostGolgi ctrl | CYP2C19 activ | CYP2C19 inh | CYP2C9 inhib | PostGolgi yeast | CYP2C9 activ
CCCC(=O)N1CC(=O)Nc2ccc(F)cc2C1c1ccccc1 (stereo not given) | 6 | 0.9 | 6 | 4 | -15 | 1
Cc1ccc(/C(O)=C2/C(=O)C(=O)N(CCCn3ccnc3)C2c2ccccn2)cc1 (stereo not given) | 16 | 0.9 | 11 | 20 | -6 | 0.8
CCOc1ccc2ccccc2c1C(=O)N1CCOCC1 | 12 | 0.8 | 16 | 6 | 3 | 0.9
c1ccc(-c2ccc(C3=Nn4c(Cn5nnc6ccccc65)nnc4SC3)cc2)cc1 | 36* | 1 | -3 | 16 | 4 | 0.8
O=C(NCCCN1CCOCC1)c1ccc(CS(=O)(=O)Cc2ccc(Cl)cc2)o1 | -6 | 1 | -4 | 2 | 6 | 1
N=c1c2c3c(sc2ncn1CCCO)CCCC3 | 9 | 1 | -4 | 17 | 0 | 0.8
CCc1c(C(=O)NCc2ccccc2Cl)[nH]c(C)c1C(C)=O | 16 | 0.4 | 61* | 66* | -2 | 0.3
O=C(NNc1ccccn1)C(=O)NNS(=O)(=O)c1ccc(Cl)cc1 | 31* | 1 | 3 | 2 | 3 | 1
CCNC(=O)NC(=O)CSc1nc2ccccc2n1CCOC | 14 | 0.8 | 22 | 61* | 1 | 0.4
COc1cc(CNC2CCCC2)cc(Cl)c1OCc1ccccc1F | 30 | 0 | 96* | 6 | 5 | 0.9
COC(=O)c1ccccc1Sc1c(/C=N/OC(=O)c2ccccc2)c(C(F)(F)F)nn1C | 5 | 0.6 | 39 | 91* | 6 | 0.1
Cc1ccc(C)n1CCN1CCN(C(=O)c2ccco2)CC1 | 8 | 1 | 4 | 1 | -4 | 1
O=C(NC1(C(F)(F)F)NC(=O)N(C2CCCC2)C1=O)C1CC1 (stereo not given) | -3 | 1 | 4 | -8 | -2 | 1.1
C#CCn1cnc2c(cnn2-c2ccc(C)c(C)c2)c1=O | -5 | 0.4 | 64* | 27 | 2 | 0.7
O=C(c1cccnc1)N1CCCc2ccccc21 | 0 | 0.8 | 22 | 0 | -3 | 1
CCCCCCc1nc2ccccc2c(=O)n1N | 3 | 0.7 | 35 | 21 | 22 | 0.8
COCCCNC(=O)CCc1nc2cccnc2n1Cc1ccccc1 | -1 | 0.9 | 6 | 15 | -5 | 0.8
COC(=O)c1ccccc1NC(=O)/C=C/c1cc(OC)c(OC)c(OC)c1 | 8 | 0.9 | 6 | 1 | 1 | 1
Cc1cc(/C=C(\C#N)C(=O)OCC(=O)NC(=O)NC(C)(C)C)c(C)n1CCC(C)C | 30 | 0.1 | 92* | 98* | 3 | 0
CCOc1ccc2ccccc2c1/C=N/n1cncn1 | 5 | 0.5 | 49 | 58* | 18 | 0.4
CC1(C)NC(=O)N(CCCCOc2ccc3c(c2)CCC3)C1=O | 26 | 0.2 | 78* | 33 | 1 | 0.7
CCC1(C)CC(CCNS(=O)(=O)c2ccc(C)cc2)(c2ccc(C)cc2)CCO1 (stereo not given) | 21 | 0.3 | 69* | 53* | 5 | 0.5
COCCNCC#CCOc1ccc(OC)cc1 | 15 | 0.9 | 5 | -2 | 0 | 1
COc1ccc(-c2nc(C#N)c(NCc3ccccc3Cl)o2)cc1 | 4 | 1.2 | -19 | -11 | 9 | 1.1
C=CCOC(=O)C1CC=CCC1C(=O)Oc1ccc(F)cc1F (stereo not given) | 7 | 0.1 | 86* | 69* | 0 | 0.3
O=C(N/N=C/c1ccncc1)c1cc2c(ccc3ccccc32)o1 | 12 | 1.1 | -6 | 45 | 2 | 0.6
Cc1cccc(N2CCN(C(=O)Cn3c(=O)[nH]c4ccsc4c3=O)CC2C)c1 (stereo not given) | 8 | 0.4 | 59* | 37 | -8 | 0.6
Cc1cc(C)cc(N(CC(=O)NC2CC3CCC2C3)S(C)(=O)=O)c1 (stereo not given) | 2 | 0.7 | 28 | -25 | -8 | 1.2
Cc1cc(C(=O)Nc2ccc3c(c2)OCO3)cs1 | 4 | 0.3 | 70* | 48 | -16 | 0.5
CCOC(=O)COc1ccc(C2NC(C(=O)O)CS2)cc1 (stereo not given) | -12 | 1 | 3 | -1 | -8 | 1
